Results as given in publication PMC4336329 (PLoS ONE, 2015).
The whole screen tested about 310,000 compounds, of which about 14,000 (4.5%) showed an effect of 50% or more. The effect is printed as a negative number. For the sample, strong results were picked, then their nearest neighbours and some compounds at random.

target: human ether-à-go-go-related gene (hERG) potassium channel (human, UniProt Q12809); assay: primary screen, population patch clamp on CHO cells stably expressing hERG; higher = less effect of the substance
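Also: peak tail current of the secondary pulse compared with the same well before compound.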

Chain of human ether-à-go-go-related gene (hERG) potassium channel (Q12809 whole entry, looked up): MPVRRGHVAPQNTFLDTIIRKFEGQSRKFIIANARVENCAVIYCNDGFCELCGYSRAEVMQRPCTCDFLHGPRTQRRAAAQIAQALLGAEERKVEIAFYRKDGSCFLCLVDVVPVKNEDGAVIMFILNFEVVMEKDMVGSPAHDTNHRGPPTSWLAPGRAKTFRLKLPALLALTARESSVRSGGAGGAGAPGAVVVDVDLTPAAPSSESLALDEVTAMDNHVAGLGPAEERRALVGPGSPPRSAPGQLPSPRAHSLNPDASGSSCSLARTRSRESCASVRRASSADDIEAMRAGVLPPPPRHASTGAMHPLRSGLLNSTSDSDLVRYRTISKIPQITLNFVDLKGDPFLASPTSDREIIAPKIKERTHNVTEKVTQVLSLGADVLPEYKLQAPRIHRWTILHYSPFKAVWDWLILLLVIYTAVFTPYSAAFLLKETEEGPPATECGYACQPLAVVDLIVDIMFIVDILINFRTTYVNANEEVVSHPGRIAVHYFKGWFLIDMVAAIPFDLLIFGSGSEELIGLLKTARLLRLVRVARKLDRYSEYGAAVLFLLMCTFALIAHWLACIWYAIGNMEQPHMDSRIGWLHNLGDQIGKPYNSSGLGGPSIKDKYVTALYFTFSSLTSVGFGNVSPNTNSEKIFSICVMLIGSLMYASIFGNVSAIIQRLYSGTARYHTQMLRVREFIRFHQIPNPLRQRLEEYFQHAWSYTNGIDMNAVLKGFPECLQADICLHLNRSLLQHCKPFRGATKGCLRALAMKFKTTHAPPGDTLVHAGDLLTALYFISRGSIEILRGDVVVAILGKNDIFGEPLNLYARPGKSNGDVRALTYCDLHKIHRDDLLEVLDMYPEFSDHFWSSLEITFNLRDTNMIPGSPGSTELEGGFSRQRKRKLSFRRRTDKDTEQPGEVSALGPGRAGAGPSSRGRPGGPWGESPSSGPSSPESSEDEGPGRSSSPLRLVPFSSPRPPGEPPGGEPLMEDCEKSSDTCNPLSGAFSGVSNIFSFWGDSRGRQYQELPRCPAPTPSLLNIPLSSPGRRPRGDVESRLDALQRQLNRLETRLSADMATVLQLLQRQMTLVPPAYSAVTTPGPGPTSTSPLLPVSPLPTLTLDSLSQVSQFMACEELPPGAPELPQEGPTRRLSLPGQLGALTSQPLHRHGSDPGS

SMILES	hERG current change (%, negative = inhibition) at 10uM [%]
COc1ccc2[nH]c3c(=O)n(CCCCC(=O)NCCC(C)C)c(=S)[nH]c3c2c1	16.3
O=C(CN1CCCCC1)N1CCCc2ccccc21.O=C(O)C(=O)O	2.82
O=c1[nH]c2ccccc2n1C1CCCCC1	-5.49
O=C(NC1CCCN(c2ccc(C(F)(F)F)cn2)C1)c1ccncc1 (stereo not shown)	-69.2
O=C(CCN1CCN(CC(=O)Nc2ccccc2Cl)CC1)Nc1ccccc1F	-69.1
COc1ccc(-c2noc(-c3ccoc3C)n2)cc1	39.5
O=C(Nc1ccccc1-c1nc2ccccc2[nH]c1=O)c1cccs1	2.16
c1ccc(CN2CCOCCOCCOCC2)cc1	15.6
CCN1CCN(c2nc3c(C)cccn3c(=O)c2/C=C(\C#N)S(=O)(=O)c2ccc(Cl)cc2)CC1	-44.9
Cc1nc(SCc2nc3ccccc3[nH]2)c2oc3ccccc3c2n1	1.04
O=C(CCC(=O)N1CCOc2ccc(Cl)cc21)NCCCN1CCN(c2ccccc2F)CC1	-66.5
OC(CNCc1ccco1)Cn1c2ccccc2c2ccccc21 (stereo not shown)	-58.4
O=C(c1ccco1)N(Cc1ccc(Cl)cc1)Cc1ccco1	-41.2
CCN(CC)CC(O)Cn1c(-c2cccc(Cl)c2)nc2cc(C)c(C)cc21 (stereo not shown)	-62.8
O=C(N=C1SC2CS(=O)(=O)CC2N1c1ccc(F)cc1F)C1CC1 (stereo not shown)	2.47
CC(C)(C)OC(=O)N1CCC(NC(=O)c2[nH]cnc2C(=O)Nc2ccccc2)CC1	-15
CN(NC(=O)C(C)(C)C)c1nc(-c2ccccc2)nnc1C(F)(F)F	-4.05
Cc1cccc(OCCCCCNCCO)c1	3.93
CCn1c(=O)c2sccc2n(Cc2ccc(C)cc2)c1=O	26
Cn1c(CNC(=O)c2cccs2)nnc1SCC(=O)Nc1ccc(Cl)cc1	-35.4
CC(=O)c1ccc(N2CCN(C(=O)c3ccc4ccccc4n3)CC2)cc1	-43.1
O=C(CC12CC3CC(CC(C3)C1)C2)NC1CC1	23.2
Cl.OC(CN1CCOCC1)CN(c1ccccc1)c1ccccc1 (stereo not shown)	-28.5
COC(=O)[C@H](Cc1ccccc1)NC(=O)N1CCCCC1	9.93
COc1cc(OC)c(OC)cc1CN(C)CCc1ccccn1.O=C(O)C(=O)O	-11.2

SMILES	hERG current change (%, negative = inhibition) at 10uM [%]
O=C(Nc1ccc2c(c1)OC1(CCCC1)O2)C1CC1	3.79
Cn1c(N)c(C(=O)CCl)c(=O)n(Cc2ccccc2)c1=O	2.2
CCc1ccc(NC(=O)C2CCC(CNC(=O)[C@@H]3Cc4ccccc4CN3)CC2)cc1 (stereo partly shown)	4.23
COc1ccc(CC(C)N2CCN(c3ccccc3)CC2)cc1OC (stereo not shown)	-64
Cc1ccc(C2(C)NC(=O)N(CC(=O)NC(C)c3ccccc3)C2=O)cc1 (stereo not shown)	11.7
O=C(OCc1cncs1)c1ccccc1Cl	6.6
Cn1c(=O)c2c(SCC(=O)NCc3ccco3)nc(-c3ccccc3Cl)nc2n(C)c1=O	-1.4
CC1(C)Cc2c(cnn2-c2cccc(F)c2)C(NC(=O)CSc2ccncc2)C1 (stereo not shown)	-56.5
O=C(OC(C(=O)Nc1ccc([N+](=O)[O-])cc1Br)c1ccccc1)c1ccccc1 (stereo not shown)	5.91
O=C(c1ccc(Cl)cc1)N1N=CCC1(O)c1ccc(Cl)cc1 (stereo not shown)	15.7
COc1ccc2c(COC(=O)CNS(=O)(=O)c3ccc(C)c(C)c3)cc(=O)oc2c1	-57.7
CCC(c1nnnn1Cc1ccc(F)cc1)N1CCN(C2CCCCC2)CC1.Cl (stereo not shown)	-53
O=C(c1coc(=O)c2ccccc12)N1CCN(Cc2ccccc2)CC1	-51.2
O=C(CSc1nnc(-c2ccncc2)n1Cc1ccco1)N1c2ccccc2Sc2ccc(Cl)cc21	-2.92
CC(NC1CCCCC1)C(=O)NN=C(c1ccccc1)c1ccccc1 (stereo not shown)	-32.1
COc1nnc(-c2ccc(C)c(S(=O)(=O)NC(C)(C)CO)c2)c2ccccc12	-15.9
COc1ccc(C(=O)N2CCOCC2)cc1S(=O)(=O)N1CCCc2ccccc21	-31.4
O=C(CN(Cc1ccc(F)cc1)C(=O)CCC(=O)Nc1nccs1)NCc1ccc(F)cc1	-50.5
O=C(COC(=O)c1cc(NS(=O)(=O)c2cccs2)ccc1O)Nc1ccc(F)c(F)c1F	4.87
N=c1c2c(ncn1CCCO)Oc1c(ccc3ccccc13)C2c1ccccc1 (stereo not shown)	-70.4
Cc1cc[n+](CC(=O)c2ccc(NC(=O)c3ccccc3)cc2)c2ccccc12.[Br-]	7.1
Cc1ccc(NC(=O)C(C)Oc2ccccc2)cc1S(=O)(=O)N1CCCCCC1 (stereo not shown)	-7.7
CC(C)(C)N1CC(c2nc3ccccc3n2CCOc2ccccc2)CC1=O (stereo not shown)	-26.1
O=S(=O)(NCC(c1cccnc1)N1CCN(c2ccccc2)CC1)c1cc(F)ccc1F (stereo not shown)	-62.8
S=c1[nH]nc(-c2ccccc2)n1/N=C/c1ccc(-c2ccccc2Cl)o1	25.4

SMILES	hERG current change (%, negative = inhibition) at 10uM [%]
CC1(C)CC(=O)N(c2cccc(Cl)c2)C(=O)C1	10.4
COCCNC(C(=O)Nc1ccc([N+](=O)[O-])cc1Br)c1ccccc1 (stereo not shown)	-74
O=C(CNC(=O)C1COc2ccccc2O1)N/N=C/c1cc(Br)c(O)c(Br)c1 (stereo not shown)	-7.99
Cc1ccc(NC(=O)C(CC(C)C)NC(=O)C2CCC(C)CC2)nc1 (stereo not shown)	-6.68
CCCCOc1ccccc1C(=O)NNC(=S)NC(=O)c1ccccc1[N+](=O)[O-]	3.48
O=C(NC1CCN(Cc2ccccc2)CC1)C1COc2ccccc2O1 (stereo not shown)	-57.5
CCCCC(NC(=O)Cc1c(C)c2cc3c(-c4ccccc4)coc3c(C)c2oc1=O)C(=O)O (stereo not shown)	13.2
COc1cc(/C=C/C(=O)O)cc(S(=O)(=O)Nc2ccc3cn[nH]c3c2)c1OC	9.74
COc1ccc(NC(=O)CNS(=O)(=O)c2ccc(Cl)cc2)cc1	3.79
COCCNc1nc(N)c([N+](=O)[O-])c(NC2CCCCC2)n1	4.56
O=C(c1ccccc1Oc1ccc(C(F)(F)F)cc1[N+](=O)[O-])N1CCOCC1	1.22
O=C(Nc1cccc(C(F)(F)F)c1)c1cccnc1N1CCN(CCO)CC1	-63.8
COc1cc2c(cc1OC)[C@@]13CCN4CC5=CCO[C@H]6CC(=O)N2[C@H]1[C@H]6[C@H]5C[C@H]43	-8.03
CN(C)c1nc(N)nc(-c2nc3ccccc3s2)n1	-3.77
O=C(CCNS(=O)(=O)c1cccc2nsnc12)N1CCN(c2ccccn2)CC1	-24
Cc1ccc(NC(=O)CN(C)C(=O)c2nn(C)c(=O)c3ccccc23)cc1	-35.7
O=[N+]([O-])c1cccc(CN2CCC(Cc3ccccc3)CC2)c1	-31.4
COc1ccc(OCC(=O)N2CCN(C(=O)Cc3ccccc3)CC2)cc1	-32.5
CCOC(=O)N1CCN(S(=O)(=O)c2ccc(C(=O)Nc3sc4c(c3C#N)CC(C)(C)NC4(C)C)cc2)CC1	14.6
CC(C)(C)c1ccc(-c2conc2N)cc1	5.58
CCC1Oc2ccc(C)cc2N(CC(=O)N2CCCC2)C1=O (stereo not shown)	23.2
O=C(c1ccccc1)N1CCN(C2c3cccc4cccc(c34)C2NS(=O)(=O)c2ccccc2)CC1 (stereo not shown)	-21.9
O=S(=O)(c1ccc(SCc2ccccc2)nc1)N1CCCCC1	4.03
Cn1c(=O)cc(SCC(=O)NCCCN2CCOCC2)c2ccc(Cl)cc21	-3.15
O=C(Nc1ccc(Br)cc1Cl)c1cnccn1	5.88

SMILES	hERG current change (%, negative = inhibition) at 10uM [%]
COC(=O)C1=C(C)N(Cc2ccccc2)C(=O)/C1=C\c1ccco1	2.06
O=S(=O)(Nc1ccc(-n2cnnn2)cc1)c1ccc(Cl)cc1	-18.2
COc1ccc(N/C(N)=N/c2nc(CSc3ccc(Cl)cc3)cc(=O)[nH]2)cc1	17.5
Cc1ccc(-c2cc(C(=O)N3CCN(C4CCS(=O)(=O)C4)CC3)c3ccccc3n2)cc1 (stereo not shown)	-60.7
Cc1ccc(S(=O)(=O)NC(CC(C)C)C(=O)N2CCN(C/C=C/c3ccccc3)CC2)cc1 (stereo not shown)	-21.3
CS(=O)(=O)c1ccc(C(=O)N2CCN(Cc3ccccc3)CC2)cc1	-55
Cc1ccc(-n2nc(C)c3c(C)c(CCC(=O)Nc4ccc(CN5CCCC5)cc4)c(C)nc32)cc1	-60.2
CCOC(=O)c1c(C)n(C)c2ccc(OCC(O)CN3CCCCCC3)cc12.Cl (stereo not shown)	-18.4
CCN(CC(=O)Nc1ccc2c(c1)OCCO2)C(=O)CC(NC(C)=O)c1ccccc1 (stereo not shown)	18.7
Br.COc1ccc(N=C/C=C2/C=C(c3ccccc3)OC(C)(C)O2)cc1	-49.1
Cl.c1ccc(COC(CN2CCCCCC2)CN2CCCCCC2)cc1	-63.6
CN(CC(=O)Nc1ccc(C#N)cc1)Cc1ccc(Cl)cc1	-68.6
CCOC(=O)c1c(C)[nH]c(C)c1S(=O)(=O)NC(CC)CN1CCOCC1 (stereo not shown)	7.32
COc1ccc(OC)c(CC(=O)O)c1	10.8
CCOC(=O)c1cc(-c2cc(OC)c(OC)c(OC)c2)nc2c1c(=O)[nH]c(=O)n2Cc1ccccc1	1.34
CCOC(=O)CSc1nnc(-c2ccco2)n1-c1ccccc1	-27.6
Cc1ccc(C(=O)N/C(=C\c2ccco2)C(=O)NCCCn2ccnc2)cc1C	-39.8
CCOc1ccccc1NC(=O)Cn1c(-c2ccc(Cl)cc2)noc1=O	-2.01
CN1CCN(S(=O)(=O)c2ccc(N(C)Cc3ccc(C(F)(F)F)cc3)c([N+](=O)[O-])c2)CC1	-5.45
C=CCN1CC(c2nc3ccccc3n2Cc2cccc3ccccc23)CC1=O (stereo not shown)	-24.2
Cc1ccc(C(C)NC(=O)Cc2cccs2)cc1C (stereo not shown)	-44.2
Cc1ccc(N2CC(C(=O)N3CCC(C(=O)NC(C)(C)C)CC3)CC2=O)cc1 (stereo not shown)	20.2
